Bioassay records: PubChem BioAssay, several laboratories
A selection: hits, their analogues and other compounds. The true share with any hit is near 3.5%.
ATG4B inhibitor: blocks human ATG4B protease cleavage of LC3 substrate | hit rate 0.51% among 340,000 | ATG4B cleavage of LC3-PLA2, NBD-HPC fluorescence, 1 h | Q9Y4P1 | AID 504462 | inhibition, % at 8.33 µM; in the data active means inhibition above about 40%
Myeloid diff 2: compounds promoting myeloid differentiation | ER-HoxA9 myeloid progenitors, lysozyme-GFP differentiation, flow cytometry | calls only at 10 µM | hit rate 1% among 360,000 | AID 624256;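 active means normalized GFP-positive differentiation at or above the plate's own cutoff, the solvent-only control mean plus 3 SD; inconclusive means no clear call, values can overlap the other calls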;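 further: cells exposed to compound for four days before flow analysis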
M1 PAM: potentiates human M1 receptor response to acetylcholine. P11229. CHO-K1 hM1, Fluo-8 calcium fluorescence, ACh EC20; 0% = ACh EC20, 100% = maximal ACh. activation, % at 3 µM. hit rate 0.088% among 360,000. AID 588819; in the data active means activation above about 19%, passing the limit was not always enough
CHRM1 agonist: agonists of human M1 muscarinic receptor; P11229; CHO-K1 hM1, Fluo-8 calcium fluorescence, agonist mode; 0% DMSO, 100% acetylcholine EC100; activation, % at 3 µM; hit rate 0.33% among 360,000;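 active means activation above the run's mean compound activation plus 3 SD, cut at about 16% in these data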;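 further: peak over basal fluorescence ratio within a 140 s kinetic read after compound addition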
SKN-1 inh: blocks SKN-1 activity in C. elegans; inhibition, % at 21.8 µM; hit rate 0.49% among 360,000; C. elegans VP596 Pgst-4::GFP/RFP ratio, acrylamide-induced, 24 h;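 active means interference check ratio from 0.5 to 1.5 plus GFP to RFP signal ratio inhibition reaching or exceeding a fixed threshold, cut at about 30% in these data, passing the limit was not always enough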
M1 antag: blocks human M1 muscarinic receptor. CHO-K1 hM1, Fluo-8 calcium fluorescence, ACh EC80 antagonist. hit rate 1.3% among 360,000. AID 588852. inhibition, % at 3 µM;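 active means percent inhibition above its own plate's cutoff, namely the mean of that plate's compound wells plus 3 SD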;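 further: peak over basal fluorescence ratio during 140 s after agonist addition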
ATG4B confirm: ATG4B (human) inhibition, single-dose confirmed | AID 504757 | shares compounds with ATG4B inhibitor | inhibition, % at 8.33 µM | hit rate 92% among 320 | ATG4B protease fluorescent substrate cleavage assay; in the data active means inhibition above about 39%
PLA2 ctr: PLA2 (human) inhibition in ATG4B counter-screen; shares compounds with ATG4B inhibitor; purified PLA2, NBD-C6-HPC fluorescence, 45 min; inhibition, % at 8.33 µM; hit rate 66% among 1,600; AID 588402; in the data active means inhibition above about 50%
Target sequence (P04054 whole entry, looked up): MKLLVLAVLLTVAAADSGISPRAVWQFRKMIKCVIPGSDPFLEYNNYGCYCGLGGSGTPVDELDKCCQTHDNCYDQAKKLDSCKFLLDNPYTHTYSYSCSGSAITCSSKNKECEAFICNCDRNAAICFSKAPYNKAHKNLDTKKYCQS
Each line names hits and unclear results; the compound was inactive in the other large screens (follow-up assays come after a bar, where shown).

Cc1ccc(NC(=S)NC2CCSc3ccccc32)cc1C (centres undefined)	ATG4B inhibitor 41, M1 antag 79 | PLA2 ctr 53
O=Cc1ccc(OCc2cccc(C(F)(F)F)c2)cc1O	ATG4B inhibitor 57 | PLA2 ctr 77
CCOc1ccc(NC(=O)CN(C)C(=O)CSCc2c(C)noc2C)cc1OCC	none
CCOC(=O)c1c(NC(=S)Nc2ccc(OCC)cc2)sc2c1CCN(C)C2	none
COc1ccc(-n2nnnc2SCC(=O)c2cccc(OC)c2)cc1	none
COC(=O)C(Sc1nc(C)cc(C)c1C#N)c1ccccc1 (centres undefined)	ATG4B inhibitor 49.6 | PLA2 ctr 56.2
O=C(O)c1oc2ccccc2c1-n1cccc1	ATG4B inhibitor 58 | PLA2 ctr 57
COC(=O)N/N=C/c1cn(Cc2c(Cl)cccc2Cl)c2ccccc12	ATG4B inhibitor 42.0 | PLA2 ctr 50.6
O=C(O)CC/C(=C\c1ccccc1[N+](=O)[O-])c1nc2ccccc2s1	ATG4B inhibitor 53 | PLA2 ctr 51
O=c1c(Cc2c(F)cccc2Cl)c(O)ccn1CCCn1ccnc1	none
CCCCCCCCn1c(N2CCN(c3cccc(Cl)c3)CC2)nc2c1c(=O)[nH]c(=O)n2C	none
Cc1nn(Cc2ccc(C(=O)NN)cc2)c(C)c1Cl	none
N#C/C(=C\c1coc2ccc(O)cc2c1=O)C(=O)Nc1nc2ccccc2s1	ATG4B inhibitor 54.5, CHRM1 agonist 62.2 | PLA2 ctr inactive
COc1ccc(Nc2cc(C(=O)N3CCc4ccccc4C3)c3ccccc3n2)c(OC)c1	ATG4B inhibitor 67.7 | PLA2 ctr 81.5
COc1ccc(CSC(=S)NNc2ccccc2)cc1	none (no result: ATG4B inhibitor)
O=[N+]([O-])c1ccc(Cl)c(C2Nc3cccc4cccc(c34)N2)c1	ATG4B inhibitor 54 | PLA2 ctr 71
N=C1/C(=C/c2cccs2)C(=O)N=C2SN=C(SCc3ccccc3)N12	ATG4B inhibitor 50.5 | PLA2 ctr 61.7
C=CCn1c(SCC(O)Cn2c3ccccc3c3ccccc32)nnc1-c1ccco1 (centres undefined)	ATG4B inhibitor 46 | PLA2 ctr inactive
COc1cccc(C(=O)N/N=C/c2ccc(OC3CSC3)cc2)c1	none
C[C@@]12CCC=C[C@H]1[C@H](c1ccccc1Br)N(Cc1ccccc1)C2=O	ATG4B inhibitor 48 | PLA2 ctr 79
C#CCOCCOCCOCCNc1nc(N2CCN(C(=O)CCCCCCCCCCNC(=O)[C@H](CCCCN)n3cc(C[C@@H](C)CC)nn3)CC2)nc(N2CCN(C(=O)CCCCCCCCCCNC(=O)[C@H](CCCN=C(N)N)n3cc(C[C@@H](C)CC)nn3)CC2)n1	ATG4B inhibitor 88 | PLA2 ctr 81
COc1ccccc1CNC(=O)/C(C#N)=C/c1ccc(OC)c(OC)c1OC	none
CC1CC(C)CN(C(=O)C2CCN(S(=O)(=O)c3ccc4c(c3)CC(C)N4C(=O)C3CC3)CC2)C1 (centres undefined)	ATG4B inhibitor 43 | ATG4B confirm 60 | PLA2 ctr inactive
Cc1cc(S(=O)(=O)N2CCN(c3c(C)cccc3C)CC2)ccc1F	ATG4B inhibitor 49 | PLA2 ctr 52
S=C(NCCCCc1ccccc1)NCc1ccccc1	ATG4B inhibitor 63.1 | PLA2 ctr 69.6
CC(C)(C)c1ccc(C(=O)Nc2ccccc2Cl)cc1	ATG4B inhibitor 45 | PLA2 ctr 55
O=C(Nc1oc2ccccc2c(=O)c1-c1ccc2c(c1)OCO2)c1ccco1	none (no result: ATG4B inhibitor)
Cc1cc(N(C)C)nc(Nc2ccccc2)n1	none
O=C(Cc1ccc(S(=O)(=O)N2CCOCC2)s1)Oc1ccc(F)cc1	none
COc1cc(Br)cc(/C=N/N(CCO)C2=NS(=O)(=O)c3ccccc32)c1OC	none
CCc1ccc(N2C(=O)CN(Cc3sccc3C)C2=S)cc1	ATG4B inhibitor 92 | PLA2 ctr 98
